Reference: PubChem BioAssay
Calls of active or inactive are those of the source.

How the values were obtained:
Albumin (Bos taurus) = Albumin (Bos taurus) (UniProt P02769); assay: bovine serum albumin binders on microarray, profiling panel, artefact control for SMM control protein annotation, biochemical, small-molecule microarray, Alexa647 label, 635/667 nm fluorescence (AID 1118); conditions: BSA-A647 binding, fluorescence 635 nm, higher = more signal;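 note: score merges 667 nm emission intensity and signal-to-noise per printed compound spot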
[1] = small-molecule microarray binders of probe aXIP, primary screen, biochemical, NeuroSMM set, 635/667 nm fluorescence (AID 1119); conditions: higher = more signal, called active from +8 up or from −8 down;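 note: probe is the protein aXip251-270 applied at 1 µg/mL to compound-printed slides; binding of probe to printed compounds measured as 667 nm fluorescence plus signal to noise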
[2] = small-molecule binders of probe aNOTCH3, primary screen, biochemical, small-molecule microarray, 635/667 nm fluorescence (AID 1120); conditions: higher = more signal;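 note: probe is a biotin-tagged antibody raised against NOTCH3 rather than NOTCH3 protein; score merges spot fluorescence near 667 nm with spot signal to noise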
[3] = small-molecule binders of probe aNOTCH2, primary screen, biochemical, small-molecule microarray, 635/667 nm fluorescence (AID 1121); conditions: higher = more signal;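 note: score merges feature fluorescence read at 667 nm with its signal to noise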
[4] = biological target: Carbonic anhydrase 2 (Homo sapiens) (UniProt P00918); assay: CAII small-molecule binders, profiling panel, biochemical, small-molecule microarray, Alexa647-labelled CAII (AID 1122); conditions: CAII-A647 binding fluorescence, higher = more signal
[5] = COS7 lysate on small-molecule microarray, probe aHis, 635 nm (AID 1123); conditions: COS7 cell lysate, fluorescence, higher = more signal;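 note: z-score combines 667nm fluorescence intensity with signal-to-noise per printed compound spot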
[6] = compound binding in COS7 lysate, probe aLAP1, primary screen, cell lysate, small-molecule microarray (AID 1124); conditions: probe aLAP1, fluorescence, higher = more signal;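 note: lysate comes from COS7 cells expressing LAP1 and is applied at 0.3 µg/mL; score merges spot fluorescence near 667 nm with signal-to-noise over triplicate slides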
Sam68 (KHDRBS1) = assay: Sam68 small-molecule binders, primary screen, biochemical, small-molecule microarray, 635 nm fluorescence (AID 1125); conditions: small-molecule microarray binding, higher = more signal;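 note: score merges 667 nm channel intensity with signal to noise over triplicate slides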
[7] = system: Chordin-like protein 2 (CHRDL2); assay: CHRDL2 small-molecule binders, primary screen, biochemical, small-molecule microarray, 635 nm fluorescence (AID 1126); conditions: small-molecule microarray binding, fluorescence 635 nm; higher = more signal;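 note: printed compound slides probed with Chrdl2 protein at 4 µg/mL for 1 h at 4 C; score merges 667 nm emission intensity with signal to noise over three replicate slides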
[8] = biological target: Concanavalin-A (Canavalia ensiformis) (UniProt P02866); assay: ConA small-molecule binders, primary screen, artefact control for SMM control protein annotation, biochemical, small-molecule microarray, Alexa647 label, 635 nm (AID 1127); conditions: ConA-A647 binding fluorescence, higher = more signal;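 note: z combines 667 nm emission intensity with signal-to-noise across three replicate slides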
Sequence of Concanavalin-A (Canavalia ensiformis) (P02866 whole entry, looked up): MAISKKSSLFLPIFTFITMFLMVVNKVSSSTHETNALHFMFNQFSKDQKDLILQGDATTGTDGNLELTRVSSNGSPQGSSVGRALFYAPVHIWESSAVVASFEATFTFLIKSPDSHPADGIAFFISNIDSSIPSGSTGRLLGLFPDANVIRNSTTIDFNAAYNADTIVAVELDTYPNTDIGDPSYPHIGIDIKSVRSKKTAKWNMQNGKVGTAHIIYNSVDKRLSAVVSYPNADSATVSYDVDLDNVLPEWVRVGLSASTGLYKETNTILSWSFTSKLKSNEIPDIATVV

Sequence of Albumin (Bos taurus) (P02769 whole entry, looked up): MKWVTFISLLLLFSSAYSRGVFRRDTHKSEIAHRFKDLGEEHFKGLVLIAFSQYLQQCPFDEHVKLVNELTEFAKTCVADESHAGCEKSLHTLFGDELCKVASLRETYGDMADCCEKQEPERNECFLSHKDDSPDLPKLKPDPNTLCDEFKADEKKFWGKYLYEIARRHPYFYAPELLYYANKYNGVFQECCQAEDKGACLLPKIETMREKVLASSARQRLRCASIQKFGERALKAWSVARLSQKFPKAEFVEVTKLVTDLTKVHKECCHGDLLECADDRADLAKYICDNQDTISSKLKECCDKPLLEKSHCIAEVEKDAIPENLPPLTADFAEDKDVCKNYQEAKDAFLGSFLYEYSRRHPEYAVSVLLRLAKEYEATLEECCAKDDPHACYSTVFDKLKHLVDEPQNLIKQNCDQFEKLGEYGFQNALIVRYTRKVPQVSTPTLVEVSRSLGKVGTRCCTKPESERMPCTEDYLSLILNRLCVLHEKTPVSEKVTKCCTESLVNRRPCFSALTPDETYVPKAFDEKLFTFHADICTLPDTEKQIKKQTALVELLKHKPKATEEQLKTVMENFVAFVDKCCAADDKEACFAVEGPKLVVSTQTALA

| Compound | composite z-score (Albumin (Bos taurus)) | composite Z-score [1] | composite z-score [2] | composite z-score [3] | composite z-score [4] | composite z-score [5] | composite z-score [6] | composite z-score (Sam68 (KHDRBS1)) | composite z-score [7] | composite z-score [8] |
| --- | --- | --- | --- | --- | --- | --- | --- | --- | --- | --- |
| COc1ccc(CCNC(=O)[C@@]2(Sc3ccc(C)cc3)CC(=O)N(C3CCCCC3)[C@@H]2c2ccc(CO)cc2I)cc1 | 0.805 | 0.0371 (inactive) | -0.0111 | -0.0759 | 0.513 | 1.58 | 0.284 | 1.31 | 0.119 | 0.977 |
| C#CCNC(=O)[C@H](Cc1ccccc1)NC(=O)CCC(=O)O | -1.09 | 1.42 (inactive) | -0.262 | -0.161 | -0.124 | -0.301 | 0.236 | -1.74 | -0.471 | -1.83 |
| COCCOC(=O)N1C(=O)[C@@]2(c3cc(C#CCCO)ccc31)[C@H](C(=O)Nc1nc3ccccc3s1)[C@H]1C(=O)O[C@H](c3ccccc3)[C@H](c3ccccc3)N1[C@@H]2c1ccc(OCCO)cc1 | 0.72 | -1.03 (inactive) | 0.286 | -0.0028 | 0.295 | 0.793 | 0.225 | 1.28 | 0.387 | 1.07 |
| CC(=O)N1Cc2ccccc2C[C@@]2(COC(c3ccc(OCCCO)cc3)=N2)C1=O | 0.707 | -0.151 (inactive) | 0.286 | 0.16 | 0.669 | 2.38 | 0.16 | 1.3 | 0.341 | 1.15 |
| CCOC(=O)C[C@H]1[C@H](OC(=O)Cc2ccc3c(c2)OCO3)[C@@H](NC(=O)c2ccc(-c3ccccc3)cc2)c2cc(OCCCO)ccc2N1C(=O)Cc1ccc(OC)cc1 | 0.641 | 0.0844 (inactive) | 0.121 | 0.0126 | 0.0713 | 0.365 | 0.597 | 0.843 | 0.236 | 0.152 |
| CC(C)OC(=O)C=C1C[C@@H](c2ccccc2C(F)(F)F)O[C@@H](c2ccccc2C(F)(F)F)O1 | 0.629 | -0.309 (inactive) | -0.0044 | -0.216 | -0.0962 | 0.387 | 0.354 | 0.609 | 0.0577 | 0.257 |
| C=CCC(OC(C)=O)[C@@H]1[C@@H](N(Cc2cccc3ccccc23)C(=O)c2ccc(-c3ccccc3)cc2)c2cc(OCCCO)ccc2N1C(=O)Cc1ccc(OC)cc1 (stereo not given in full) | 0.173 | -0.829 (inactive) | -0.0232 | -0.143 | 0.0745 | 0.0863 | -0.0691 | -0.0453 | -0.147 | 0.0866 |
| COCCOC(=O)N1C(=O)[C@@]2(c3cc(C#CCCO)ccc31)[C@H](c1ccc(OCCO)cc1)N1[C@H](c3ccccc3)[C@H](c3ccccc3)OC(=O)[C@H]1[C@@H]2C(=O)N1CCN(c2ncccn2)CC1 | 0.679 | -0.114 (inactive) | 0.162 | -0.161 | 0.31 | 2.03 | 0.602 | 1.29 | 0.718 | 1.15 |
| COc1ccc([Si](C)(C)[C@H]2[C@H](CCO)O[C@@]3(C(=O)N(C)c4c(Br)cc(C)cc43)[C@@H]2C)cc1 | -0.094 | -0.303 (inactive) | -0.0596 | -0.0793 | 0.473 | 1 | 0.0847 | 0.953 | 0.344 | 1.07 |
| CN1C(=O)C2C=CC(C(O)C3CC=CCC3)N(NC(=O)OC(C)(C)C)C2C1=O (stereo not given) | 1.03 | 3.41 (inactive) | 0.178 | -0.121 | 0.713 | 3.19 | 0.532 | 1.32 | 0.547 | 0.627 |
| COc1ccc(CCNC(=O)[C@@H]2c3ccccc3C(=O)N(C3Cc4ccccc4C3)[C@H]2c2ccc(CO)cc2)cc1 | 0.397 | 0.131 (inactive) | -0.0725 | -0.0907 | 0.705 | 2.21 | 0.0554 | 0.73 | -0.551 | 0.542 |
| [N-]=[N+]=NCc1ccccc1C[C@]1(C(=O)O)N=C(c2ccc(OCCCO)cc2)O[C@H]1c1ccccc1N=[N+]=[N-] | 0.82 | -0.17 (inactive) | 0.238 | 0.0755 | 0.55 | 2.64 | 0.571 | 1.32 | -0.958 | 1.05 |
| C=CCOC(=O)[C@H]1[C@@H]2C(=O)O[C@@H](c3ccccc3)[C@@H](c3ccccc3)N2[C@@H](c2ccc(OCCOC(=O)[C@H]3C[C@H]4C(=O)N5CCC[C@H]5C(=O)N4[C@H]3c3ccc(O)cc3)cc2)[C@]12C(=O)Nc1ccc(I)cc12 | -0.124 | 5.37 (inactive) | 1.47 | 0.755 | 0.364 | 3.31 | 1.13 | 1.31 | 1.06 | 0.955 |
